This note sets out measurements from PubChem BioAssay (EPA / NIEHS).

Activity calls are given as the source filed them. The calls were made as follows: active = hit-call score of the fitted dose curve at least 0.9, where 1 is the maximum; inactive = score below 0.9.

One assay is described as follows: UKN4_HCS_LUHMES_neurite_outgrowth: University of Konstanz (UKN) Leist Lab Neurite Outgrowth Assay in human LUHMES cells (UKN4) (AID 2284206). To be noted: actives raise or lower the signal. An outline of the steps: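 Human LUHMES neuronal precursors, differentiated 2 days then replated without cAMP and GDNF, exposed to compounds for 24 h. Neurite area imaged by high-content microscopy after calcein-AM live staining; Hoechst H-33342 for viability; bidirectional fit versus DMSO.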
By AC50 is commonly meant the midpoint of the concentration-response curve, whichever way the signal moves. As to `O=S1OC[C@@H]2[C@H](CO1)[C@]1(Cl)C(Cl)=C(Cl)[C@@]2(Cl)C1(Cl)Cl` (stereo partly drawn), the AC50 is 18.6 µM (active).

On to `Cc1cc(C(F)(C(F)(F)F)C(F)(F)F)ccc1NC(=O)c1cccc(I)c1C(=O)NC(C)(C)CS(C)(=O)=O`, for which the AC50 was 0.264 µM (active).

As to `CNC(=O)CSP(=O)(OC)OC`, the outcome was inactive.

A further assay in a line: IUF_NPC1b_proliferation_BrdU_72hr: Leibniz Research Institute for Environmental Medicine (IUF) 72-hour Neural Progenitor Cell Bromodeoxyuridine (BrdU) Proliferation Assay (NPC1b) (AID 2284207).
Conditions: not given
An outline of the steps: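 BrdU luminescence ELISA quantified DNA synthesis over the last 16 h of a 72 h exposure, fitted against DMSO. Primary hNPC spheres from gestational week 16-19 cortex grown with EGF/FGF at 37C, pH 7.2-7.6.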
For the molecule `OC(Cc1ccccc1Cl)(Cn1[nH]cnc1=S)C1(Cl)CC1` (stereo not drawn), the AC50 is 41.7 nM (active).

As for `O=S1OC[C@@H]2[C@H](CO1)[C@]1(Cl)C(Cl)=C(Cl)[C@@]2(Cl)C1(Cl)Cl` (stereo partly drawn), the result was inactive.

`Cc1cc(C(F)(C(F)(F)F)C(F)(F)F)ccc1NC(=O)c1cccc(I)c1C(=O)NC(C)(C)CS(C)(=O)=O`: the call was inactive.

As for `Cc1ccccc1OP(=O)(Oc1ccccc1C)Oc1ccccc1C`, the outcome was inactive.

For `CC(C)[C@@H](Nc1ccc(C(F)(F)F)cc1Cl)C(=O)OC(C#N)c1cccc(Oc2ccccc2)c1` (stereo partly drawn), the molecule was classed as inactive.

`CS(=O)(=O)c1ccc(C(=O)C2C(=O)CCCC2=O)c(Cl)c1COCC(F)(F)F`: the result was inactive.

As to `CNC(=O)CSP(=O)(OC)OC`, the call was inactive.

For `CC1(C)[C@H](C(=O)O[C@H](C#N)c2cccc(Oc3ccccc3)c2)[C@@H]1/C=C(\Cl)C(F)(F)F`, the AC50 was 3630 nM (active).

`CCOCn1c(-c2ccc(Cl)cc2)c(C#N)c(Br)c1C(F)(F)F`: the molecule was called inactive.

A further assay in a line: IUF_NPC1a_proliferation_area_72hr: Leibniz Research Institute for Environmental Medicine (IUF) 72-hour Neural Progenitor Cell Proliferation Area Assay (NPC1a) (AID 2284208).
Conditions: not given
In a few lines: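 Read-out: increase in sphere area over 72 h by automated phase-contrast imaging, fitted in positive direction versus DMSO baseline. One hNPC sphere (0.25-0.35 mm) per well in EGF/FGF medium; growth-factor withdrawal served as positive control.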
Consider `OC(Cc1ccccc1Cl)(Cn1[nH]cnc1=S)C1(Cl)CC1` (stereo not drawn), for which the molecule was called inactive.

With `O=S1OC[C@@H]2[C@H](CO1)[C@]1(Cl)C(Cl)=C(Cl)[C@@]2(Cl)C1(Cl)Cl` (stereo partly drawn), the molecule was called inactive.

As to `Cc1cc(C(F)(C(F)(F)F)C(F)(F)F)ccc1NC(=O)c1cccc(I)c1C(=O)NC(C)(C)CS(C)(=O)=O`, the result was inactive.

For the molecule `Cc1ccccc1OP(=O)(Oc1ccccc1C)Oc1ccccc1C`, the molecule was classed as inactive.

Consider `CC(C)[C@@H](Nc1ccc(C(F)(F)F)cc1Cl)C(=O)OC(C#N)c1cccc(Oc2ccccc2)c1` (stereo partly drawn), for which the molecule was called inactive.

With `CS(=O)(=O)c1ccc(C(=O)C2C(=O)CCCC2=O)c(Cl)c1COCC(F)(F)F`, the molecule was classed as inactive.

In the case of `CNC(=O)CSP(=O)(OC)OC`, the molecule was called inactive.

For the molecule `CC1(C)[C@H](C(=O)O[C@H](C#N)c2cccc(Oc3ccccc3)c2)[C@@H]1/C=C(\Cl)C(F)(F)F`, the molecule was classed as inactive.

Take `CCOCn1c(-c2ccc(Cl)cc2)c(C#N)c(Br)c1C(F)(F)F`: the AC50 is 26.3 µM (active).

A further assay in a line: IUF_NPC1_viability_72hr: Viability Assessment at 72 hours in the Leibniz Research Institute for Environmental Medicine (IUF) Neural Progenitor Cell Proliferation Assay (NPC1) (AID 2284209).
Conditions: not given
An outline of the steps:
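Single spheres (0.25-0.35 mm) of human fetal cortex-derived neural progenitor cells were grown in proliferation medium with EGF and FGF at 37C and 5% CO2. They were exposed for 72 h without renewal, and viability was read by alamar blue resorufin fluorescence.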
As for `OC(Cc1ccccc1Cl)(Cn1[nH]cnc1=S)C1(Cl)CC1` (stereo not drawn), the call was inactive.

In the case of `O=S1OC[C@@H]2[C@H](CO1)[C@]1(Cl)C(Cl)=C(Cl)[C@@]2(Cl)C1(Cl)Cl` (stereo partly drawn), the AC50 is 2.59 µM (active).

With `Cc1cc(C(F)(C(F)(F)F)C(F)(F)F)ccc1NC(=O)c1cccc(I)c1C(=O)NC(C)(C)CS(C)(=O)=O`, the molecule was called inactive.

In the case of `Cc1ccccc1OP(=O)(Oc1ccccc1C)Oc1ccccc1C`, the result was inactive.

Regarding `CC(C)[C@@H](Nc1ccc(C(F)(F)F)cc1Cl)C(=O)OC(C#N)c1cccc(Oc2ccccc2)c1` (stereo partly drawn), the outcome was inactive.

Turning to `CS(=O)(=O)c1ccc(C(=O)C2C(=O)CCCC2=O)c(Cl)c1COCC(F)(F)F`, the molecule was called inactive.

Take `CNC(=O)CSP(=O)(OC)OC`: the molecule was classed as inactive.

On to `CC1(C)[C@H](C(=O)O[C@H](C#N)c2cccc(Oc3ccccc3)c2)[C@@H]1/C=C(\Cl)C(F)(F)F`, for which the call was inactive.

Consider `CCOCn1c(-c2ccc(Cl)cc2)c(C#N)c(Br)c1C(F)(F)F`, for which the AC50 was 26.8 µM (active).

A short description of another assay: CCTE_Mundy_HCI_Cortical_Synap_Neur_Matur_NeuriteSpotCountPerNeuriteLength: CCTE's Synaptogenesis and Neurite Maturation Assay in rat cortical cells for Neurite Spot Count per Neurite Length, Mundy Lab (AID 2284210).
Conditions: not given
In a few lines: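 Rat primary cortical cultures, AraC added at DIV 5 to suppress glia; chemical exposure from DIV 7 to DIV 12. Fixed cells stained for MAP2 and synaptophysin plus Hoechst; synaptophysin puncta per neurite length quantified by high-content imaging, relative to DMSO.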
Take `OC(Cc1ccccc1Cl)(Cn1[nH]cnc1=S)C1(Cl)CC1` (stereo not drawn): the AC50 was 80.4 µM (active).

`Cc1cc(C(F)(C(F)(F)F)C(F)(F)F)ccc1NC(=O)c1cccc(I)c1C(=O)NC(C)(C)CS(C)(=O)=O`: the molecule was classed as inactive.

In the case of `Cc1ccccc1OP(=O)(Oc1ccccc1C)Oc1ccccc1C`, the molecule was classed as inactive.

As to `CC(C)[C@@H](Nc1ccc(C(F)(F)F)cc1Cl)C(=O)OC(C#N)c1cccc(Oc2ccccc2)c1` (stereo partly drawn), the outcome was inactive.

`CS(=O)(=O)c1ccc(C(=O)C2C(=O)CCCC2=O)c(Cl)c1COCC(F)(F)F`: the call was inactive.

Consider `NC(=O)c1ccc(N)nc1`, for which the result was inactive.

With `CNC(=O)CSP(=O)(OC)OC`, the result was inactive.

Turning to `CC1(C)[C@H](C(=O)O[C@H](C#N)c2cccc(Oc3ccccc3)c2)[C@@H]1/C=C(\Cl)C(F)(F)F`, the AC50 was 4.59 µM (active).

As for `CCOCn1c(-c2ccc(Cl)cc2)c(C#N)c(Br)c1C(F)(F)F`, the AC50 was 22.7 µM (active).

A short description of another assay: CCTE_Mundy_HCI_Cortical_Synap_Neur_Matur_BPCount: CCTE's Synaptogenesis and Neurite Maturation Assay in rat cortical cells for Branch Point Count, Mundy Lab (AID 2284211).
Conditions: not given
In a few lines:
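Rat primary cortical cultures, AraC added DIV 5; chemicals dosed DIV 7 through DIV 12. Fixed cells stained for MAP2, synaptophysin and Hoechst; neurite branch points counted by automated high-content imaging, fitted relative to DMSO.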
For the molecule `OC(Cc1ccccc1Cl)(Cn1[nH]cnc1=S)C1(Cl)CC1` (stereo not drawn), the AC50 is 50 µM (active).

For the molecule `Cc1cc(C(F)(C(F)(F)F)C(F)(F)F)ccc1NC(=O)c1cccc(I)c1C(=O)NC(C)(C)CS(C)(=O)=O`, the molecule was classed as inactive.

For `Cc1ccccc1OP(=O)(Oc1ccccc1C)Oc1ccccc1C`, the AC50 is 26.4 µM (active).

Take `CC(C)[C@@H](Nc1ccc(C(F)(F)F)cc1Cl)C(=O)OC(C#N)c1cccc(Oc2ccccc2)c1` (stereo partly drawn): the molecule was called inactive.

Take `CS(=O)(=O)c1ccc(C(=O)C2C(=O)CCCC2=O)c(Cl)c1COCC(F)(F)F`: the call was inactive.

As to `NC(=O)c1ccc(N)nc1`, the AC50 was 9.07 µM (active).

On to `CNC(=O)CSP(=O)(OC)OC`, for which the result was inactive.

Regarding `CC1(C)[C@H](C(=O)O[C@H](C#N)c2cccc(Oc3ccccc3)c2)[C@@H]1/C=C(\Cl)C(F)(F)F`, the AC50 was 2.28 µM (active).

For the molecule `CCOCn1c(-c2ccc(Cl)cc2)c(C#N)c(Br)c1C(F)(F)F`, the half-maximal activity concentration (AC50) was 13.1 µM (active).
